# This is a sample that favours compounds with a hit; in the whole collection about 2.9% have one here.
# KDM5B inhibitor: inhibitors of human KDM5B histone demethylase | Q9UGL1 | KDM5B demethylase, FDH-coupled NADH fluorescence (FDH is formaldehyde dehydrogenase) | Potency, µM (series often up to 57.7 µM), hits mostly inhibitors | 220,000 compounds, 2.6% hits | AID 1347165; further: potency means the concentration at half of the fitted maximal effect; 0% is about no effect; nearly all actives have a fitted effect of over 70% in size
#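 Inhibition is measured as reduced NADH fluorescence generation from FDH coupling to formaldehyde release. Truncated KDM5BΔAP at 200 nM final acts on H3K4me3 peptide (12.5 µM in substrate mix) in pH 7.5 HEPES buffer with Tween-20, 30 min, room temperature.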
# HEK293 viab: reduces viability of HEK-293 SNCA reporter cells. HEK-293-SNCA-luc viability, GF-AFC fluorescence, 24 h. 150,000 compounds, 0.12% hits. AID 1671193. Potency, µM (titrated, usually from 57.1 µM), without a hit: top-dose activity change, negative = cytotoxicity, usual class: cytotoxic;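 further: potency means the concentration at half of the fitted maximal effect; 0% = DMSO-treated cells and -100% = medium-only wells without cells; nearly all actives have a fitted effect of over 30% in size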
#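 Cytotoxicity counterscreen: after 24 h compound treatment of genome-edited SNCA-luciferase HEK-293 cells, live-cell protease substrate GF-AFC read by fluorescence after 30 min; activity scaled between DMSO (0%) and medium-only (-100%), curves Hill-fitted.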
# IP6K1 inh: IP6K1 kinase inhibition; 140,000 compounds, 0.81% hits; IP6K1 kinase, ADP-Glo luminescence, 2 h; active compounds read low; AID 1645851; Q92551; activity change, % (series mostly up to about 58 µM); in the data active means activity change below about -25%; further: on the % scale 0 is the no-effect control and ±100 the full control effect
# Target sequence (Q92551 whole entry, looked up): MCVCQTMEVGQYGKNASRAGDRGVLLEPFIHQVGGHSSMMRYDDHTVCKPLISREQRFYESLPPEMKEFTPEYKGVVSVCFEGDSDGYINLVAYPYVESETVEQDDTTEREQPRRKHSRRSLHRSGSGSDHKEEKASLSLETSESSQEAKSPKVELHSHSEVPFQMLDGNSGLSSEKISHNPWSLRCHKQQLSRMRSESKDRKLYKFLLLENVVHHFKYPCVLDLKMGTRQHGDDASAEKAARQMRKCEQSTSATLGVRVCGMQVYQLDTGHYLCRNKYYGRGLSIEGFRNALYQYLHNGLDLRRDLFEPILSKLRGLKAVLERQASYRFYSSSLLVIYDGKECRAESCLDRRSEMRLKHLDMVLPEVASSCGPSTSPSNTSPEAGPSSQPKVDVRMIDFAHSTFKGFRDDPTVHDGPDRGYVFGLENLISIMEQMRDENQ
#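 ADP-Glo luminescence measures ADP made by human IP6K1 during a 2 h RT reaction with ATP/IP6 (mix at 1.3 mM/130 uM); top library doses 57.5 and 19.1 uM final.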
# SNCA expr inhib: reduces expression of the alpha-synuclein gene; HEK-293 SNCA-luciferase knock-in, luminescence, 24 h; Potency, µM (series often up to 57.2 µM), without a hit: at the highest dose activity change, negative = inhibition, most hits filed as inhibitors; 140,000 compounds, 0.17% hits; AID 1671194;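 further: potency means the concentration at half of the fitted maximal effect; plate controls were DMSO cells for no effect and cell-free wells for full effect; nearly all actives have a fitted effect of over 45% in size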
# Active calls of the source: *; i = inactive; ? = inconclusive; . = not tested or not shown; ! = not active in a repeat; [ ] = remark or other dose. Unless noted, the call rests on the fitted dose curve; in most records, active means well fitted curve in the direction sought with a large enough effect; inconclusive means small, poorly fitted or top-dose-only effect, or another doubt; inactive means no such curve, though single readings can be large; an effect the other way counts as inactive or inconclusive.
SMILES,KDM5B inhibitor,HEK293 viab,IP6K1 inh,SNCA expr inhib
CC(Cn1cccn1)Nc1ccc(-c2nc(-c3ccccc3F)no2)cn1 (centres undefined),28µM*,-3%,3,13%
O=C(CSc1ccccc1)N1CCCC2(C1)Nc1cccnc1NC2=NC1CCCC1 (centres undefined),28µM*,-19%,7,2%
Cc1ccc(C(C)NC(=O)C2CCCO2)c(C)c1 (centres undefined),i,.,.,.
CC(C)n1cc(-c2cc(C(=O)N(C)Cc3cccnc3)c3cc(F)ccc3n2)cn1,25µM*,-11%,-7,3%
COc1ccc(C)cc1CN(C)C(=O)Cc1c[nH]c2ccccc12,i,.,.,.
COc1ccc(CN2Cc3[nH]cnc3C[C@H]2C(=O)NCc2ccccc2)c2ccccc12,40µM*,?,7,-29%[87.6 µM]
CN(C)c1cccc(C(=O)Nc2ncc(-c3cnn(C)c3)c3c2OCC3)c1,i,-5%[87.6 µM],-5,2%[87.6 µM]
OCC1(CC2CC2)CCCN(c2nccc(C(F)(F)F)n2)C1 (centres undefined),i,5%,13,-20%
O=C(CC1CCCC1)N1CCN(C(=O)c2cc3ccccc3[nH]2)CC1,i,.,.,.
CN(C)CCNC(=O)c1cc2cn(C3CC3)cc2s1,13µM*,2%,4,-3%
COc1ccc(C(=O)CSc2nnc(-c3cc4cc(Cl)ccc4o3)n2C)cc1,i,.,.,.
CCc1ccc2oc(C(=O)N(Cc3cccc(Cl)c3)C3CCS(=O)(=O)C3)cc(=O)c2c1 (centres undefined),i,.,.,.
CC(C)c1noc(-c2cccn3c(CNC(=O)Cc4ccccc4Cl)nnc23)n1,25µM*,7%,6,4%
O=c1c2nc(-c3ccc(Cl)cc3)ccc2ncn1Cc1ccccn1,35µM*,-22%[87.6 µM],6,5%[87.6 µM]
FC(F)(F)c1cccc(-c2noc(-c3ccc(NCCN4CCOCC4)nc3)n2)c1,?,-25%,14,?
CN(C)Cc1cccc(-c2cc3c(ccn3Cc3cccnc3)c(C3=CCOCC3)n2)c1,40µM*,-29%[87.6 µM],21,9%[87.6 µM]
COc1ccc(-c2nc(N3CCOCC3)cc3c2CN(Cc2cnn(C)c2)C3=O)cn1,40µM*,3%[87.6 µM],12,11%[87.6 µM]
NC(=O)Cn1ccc2cc(OCC3CCN(C(=O)Oc4ccccc4Cl)CC3)cnc21,28µM*,0%,-14,20%
COc1ccc(CNC(=O)c2cn3ccnc(-c4ccccc4)c3n2)cc1OC,i,-19%,24,-4%
COCc1ncc2c(n1)CCCN(CC(=O)NCc1cccc(F)c1)C2=O,i,5%,13,10%
CCOc1c2c(c(OCC)c3ccccc13)C(=O)N(c1ccc(CC(=O)NS(=O)(=O)c3ccccc3)cc1)C2,.,6%,-10,.
Cc1nc2nc(SCC(=O)Nc3ccc(C(C)C)cc3)[nH]c2cc1Br,i,.,.,.
C[S+](=O)([O-])N1CC2(CCN(C(=O)CCC(=O)O)C2)Cc2ccccc21 (centres undefined),40µM*,1%,-1,24%
O=C(CCn1ccn2nc3c(c2c1=O)CCCC3)Nc1ccc(F)c(Cl)c1,i,-3%,0,6%
CCCCN(CC)C(=O)c1nnn2cc(-c3ccc(Cl)cc3)[nH]c(=O)c12,i,-6%,0,-5%
SMILES,KDM5B inhibitor,HEK293 viab,IP6K1 inh,SNCA expr inhib
COc1ccc(-c2ccnc(-c3nnc(C)n3CCN(C)C)c2)cc1OC,28µM*,-1%[87.6 µM],-6,-9%[87.6 µM]
COc1ccc(-c2nc3c(c(=O)[nH]2)CCN(C(=O)COc2ccc(F)c(F)c2)C3)cc1,22µM*,3%,30,-14%
Cc1ccc(-c2cc(C(=O)NC3CCCCC3)c3ccccc3n2)cc1,i,.,.,.
Cc1ccc(N2CC(NC(=O)c3ccc(Br)o3)CC2=O)cc1C (centres undefined),i,-11%,-13,-11%
O=C(O)Cc1c[nH]c2ccccc12,i,.,.,.
O=C(c1cncc(N2CCCC(CCc3cccc(F)c3)C2)n1)N1CCCCC1 (centres undefined),25µM*,?,30,?
CN1CCN(C(C(=O)O)c2c[nH]c3ccc(NC(=O)c4ccccc4)cc23)CC1 (centres undefined),i,.,.,.
COc1ccc(-c2ccc(C(=O)NC(C)C)c(Cl)c2)nn1,.,.,-11,.
CC(=O)Nc1ccc(S(=O)(=O)N[C@H]2CO[C@H]3[C@@H]2OC[C@@H]3Nc2nccc(-c3cccs3)n2)cc1,25µM*,-15%,2,-18%
CC1(C)C[C@H](NC(=O)c2ccccc2)[C@@]2(CCC(=O)NCc3ccco3)CC[C@](C)(O)C[C@@H]12,i,6%,-4,2%
c1cnc2nc(C3CCCN3)[nH]c2c1 (centres undefined),13µM*!,-6%[87.6 µM],22,11%[87.6 µM]
CC(=O)Nc1cccc(-c2cc(C(=O)NCc3c(C)cc(C)[nH]c3=O)c3c(c2)N(C(C)C)CCO3)c1,28µM*,-21%,-21,-26%
Fc1cc(Nc2ncc(-c3ccccc3)c3c2OCC3)cc(N2CCOCC2)c1,13µM*,-6%[87.6 µM],-10,-4%[87.6 µM]
CC(C)(C)CNC1(Cc2cc(-c3cccc(O)c3)on2)COC1,i,-1%[87.6 µM],-10,-10%[87.6 µM]
Cc1ccccc1-c1nc(N2CCOCC2)cc2c1CN(Cc1ccccc1)C2=O,32µM*,-27%[87.6 µM],10,?
COCC(=O)N1CC2(CCCCC2)CC1COc1ccc(OC)cc1 (centres undefined),.,?,34,2%
CCc1noc(-c2cccn3c(CNC(=O)Cc4ccccc4C)nnc23)n1,25µM*,-3%,34,-16%
Fc1ccc(CN2CCNc3cnc(-c4ccccc4)cc3C2)cc1F,35µM*,?,-8,?
Cn1cc(CC(=O)N2CCCc3ncc(C(=O)N4CCN(Cc5ccccc5)CC4)cc32)c2ccccc21,i,-8%,10,-15%
Cc1nc2c(c(-c3ccc(O)cc3)n1)CN(C(=O)C(C)(C)C)CCC2,i,-9%[87.6 µM],3,3%[87.6 µM]
COc1ccc(-c2cc(C(=O)NCCc3cnc[nH]3)c3c(c2)N(C)CCO3)cn1,28µM*,-9%[87.6 µM],-21,-29%[87.6 µM]
CNC(=O)c1cccc(-c2cnc(Nc3cccnc3OC)c3c2CCO3)c1,35µM*,?,-5,2%[87.6 µM]
COc1cccc(-c2ncc3c(n2)OCCN(Cc2ccc(F)cc2F)C3=O)c1,35µM*,-8%[87.6 µM],-9,70%[87.6 µM]
O=C(c1ccccn1)N1CC(F)(F)C[C@H]1c1nc(-c2ccncc2)no1,i,-1%,5,-14%
